In PubChem BioAssay AID540303 (National Center for Advancing Translational Sciences (NCATS), 2011):
Among all 330,000 compounds or so, about 1,000 (0.3%) were called active. Another 3% or so got no clear call; they are omitted. The sample holds actives, similar compounds and a random draw of the others, so the mix is not that of the screen. Calls follow the shape of the dose curve; as a rule, active = well fitted inhibition curve with a large enough effect; inconclusive = small, poorly fitted or top-dose-only effect; inactive = no such curve, though single readings can be large or run the other way; tested in mouse RAW 264.7 cells.

Assay: qHTS for Inhibitors of Cell Surface uPA Generation; also: nearly all actives have a fitted effect of over 55% in size
Details: cell surface uPA generation assay; series mostly up to 38.3 µM; activity change, negative = inhibition: at the top concentration
From the text: The overall objective of this project is to perform a quantitative high throughput screen (qHTS) to identify novel compounds that inhibit the generation of cell surface urokinase activity. The urokinase plasminogen activator (uPA) is one of the two primary endogenous systems that mediate plasminogen activation into plasmin. Members of this system, including uPA and its receptor (uPAR), are overexpressed in several malignant tumors. This system plays a major role in adhesion, migration, invasion and metastasis of cancer cells. Small molecule inhibitors of the uPA system will serve as probes to understand the molecular mechanisms of the uPA cascade and better understanding the microenvironmental circumstances that facilitate the activation of plasminogen by uPA, and finally may provide novel candidate agents for anticancer drug therapy.
[…] […] Upon inhibition of the uPA activation cascade, the subsequent cell surface uPA activity-dependent translocation of LF into the cytoplasm is inhibited. ATP-Lite is used to measure intracellular ATP concentrations, which remain increased if LF entry into the cytoplasm is inhibited. This validation assay was performed using a small set of validation compounds.
NIH Chemical Genomics Center [NCGC]
NIH Molecular Libraries Probe Centers Network [MLPCN]
Assay Submitter (PI): Thomas Bugge, National Institute of Dental and Craniofacial Research, NIH
Cultured RAW 264.7 were dispensed into 1536-well clear bottom, white walled tissue culture plates at a density of 4000 cells/well and were incubated overnight (12-16 h) at 37 C in a 5% CO2 incubator. Serially diluted compounds in 23 nl DMSO were added to cells. […] Compound and reagent-treated plates were incubated for 24 h at 37 C in a 5% CO2 incubator. Perkin Elmer ATPlitetrade mark 1 step (3 ul) was then added to each well. Luminescence was detected using a Perkin Elmer ViewLuxtrade mark plate reader.
1.Dispensing RAW 264.7 cells into 1536-well, white walled tissue culture plates at a density of 4000 cells/well (4 uL).
2.Incubation at 37 C in a 5% CO2 incubator overnight.
3.Serially diluting compounds (1:5 serial dilution; 0.0024 uM to […] final concentration) in 23 nl DMSO.
5.Incubating the compound and reagent-treated plates for 24 hours at 37 C in a 5% CO2 incubator.
6.Adding ATP-Lite (3 ul).
7.Reading plates by ViewLux with an exposure length of 5 seconds.
% is scaled to controls: 0 for no effect and ±100 for the full control effect; potency is read from the fitted curve at half-maximal effect.

Activity change, negative = inhibition, inactive:
NC(=O)Nc1ccc(C(=O)OCC(=O)NC2CCCc3ccccc32)cc1 (stereo unspecified) 2.72%
CN1CCN(CCCNC(=O)c2ccc(/C=C3\Oc4ccccc4N(Cc4ccc(Cl)cc4)C3=O)cc2)CC1 -12.9%
C=CCN(C(=O)Nc1ccc2c(c1)nc(C)n2C)c1ccccc1 -18%
CC(C)=CCc1ccc(O)c(=O)cc1C(C)C -14.1%
O=C(NCCCn1ccnc1)c1cc(Br)c(Br)s1 5.42%
O=C(N/N=C/c1cccc(O)c1)c1cc2c(ccc3ccccc32)o1 -9.76%
CN(C(=O)CSc1nncc2ccccc12)C1CCCCC1 3.3%
COc1cc(SC)ccc1C(=O)NCCOc1ccccc1Cl -1.79%
NNc1cccc(C=Cc2ccccc2)cc1=O -2.6%
Cc1cccc(N2C(=O)c3cccnc3C2=O)c1 1.6%
O=c1[nH]c2c(c(=O)n1-c1ccccc1)CCO2 3.17%
Cc1cn(C2CC(O)C(CO)O2)c(=O)n(CCCc2ccccc2)c1=O (stereo unspecified) -2.05%
Cc1[nH]c2ccc(C(=O)N3CCN(C)CC3)cc2c1C -8.89%
Cc1ccc(-c2cn3cc([N+](=O)[O-])ccc3n2)cc1 -15%
O=C(NCCc1ccccc1)c1cccc(NC(=O)c2ccccc2)c1 1.44%
CC(=O)OCC(=O)C1(O)CCC2C3CC(C)C4=CC(=O)CCC4(C)C3C(O)CC21C (stereo unspecified) -5.75%
CC(C)(C)S(=O)(=O)N1Cc2cc(CO)cc(CCO)c2[C@H]1CCO 2.5%
CC(C)(C)OC(=O)NNc1c2ccccc2nc2ccccc12 -8.44%
O=C(Nc1ccn(CCCNCc2ccc3[nH]ccc3c2)c(=O)n1)OCc1ccccc1 13.4%
Cc1onc(-c2c(F)cccc2Cl)c1C(=O)Nc1cccc(S(=O)(=O)N2CCCCC2)c1 -0.171%
CCCCOc1ccc(CSC(=N)N)cc1[N+](=O)[O-] -16.7%
COc1ccccc1N1CCN(C(=O)c2ccc(Cl)c(S(=O)(=O)N3CCCC3)c2)CC1 -0.654%
CC(C)[C@@H](C(=O)OCC(=O)c1ccc2c(c1)NC(=O)CO2)N1C(=O)c2ccccc2C1=O 0.762%
CN(C)C(CNC(=O)c1cc2ccccc2o1)c1ccccc1 (stereo unspecified) 0.0215%
COc1cc(/C=N/N=C(\N)c2nonc2N)cc(OC)c1OC 2.87%
O=C(Nc1ccccc1)Oc1cccc2cccnc12 -8.43%
CCCN(CCC)S(=O)(=O)c1cc2c(cc1Br)CCN2C(=O)CC 6.75%
O=c1c2ccccc2ncn1CCc1ccncc1 -2.13%
COc1cc(CN2CCC(C(N)=O)CC2)ccc1OCc1ccccc1 -0.173%
CC(CNC(=O)Cn1cnc2c(OCc3ccccc3)ncnc21)c1ccccc1 (stereo unspecified) 6.59%
C[C@]12CCC(=O)C=C1C=CC1C2CC[C@@]2(C)C1CC[C@@]21CCC(=O)O1 (stereo partly specified) 2.58%
CCc1nc(Nc2ccc(NC(C)=O)cc2)c2oc3ccccc3c2n1 8.93%
COC(=O)c1ccc(NCc2cc(O)ccc2O)cc1 0.208%
COC(=O)CNC(=O)c1cc(-c2ccncc2)nc2ccccc12 -0.0987%
O=S1(=O)CSCS(=O)(=O)C1 2.84%
CCCCC(=O)NC(c1ccc(OC)c(OC)c1)c1ccc2cccnc2c1O (stereo unspecified) -13.8%
C=CCNc1cnn(-c2ccc(C)cc2)c(=O)c1Cl -4%
O=C(N/N=C/c1ccccn1)c1ccc(S(=O)(=O)N2CCCCCC2)cc1 5.59%
CC1C(C)N(C(=O)CCl)c2ccccc2N1C(=O)CCl (stereo unspecified) -9.43%
CC(C)(C)c1nnc2sc(SCC(O)=C(C#N)c3nc4ccccc4[nH]3)nn2c1=O -10.3%
Cc1csc(NC(=O)c2ccc(C)s2)n1 -4.48%
Cc1c(/C=N/N2C(=O)C3C4C=CC(C4)C3C2=O)c2ccccc2n1C (stereo unspecified) 7.94%
COc1cc(/C=C/c2ccc(/C=C/c3cc(OC)c(OC)c(OC)c3)cc2)cc(OC)c1OC 5.42%
COc1cc(C)cc(CN2CCC(Cc3ccccc3)CC2)c1O -15.2%
CN(C(=O)c1cc2c(=O)n3ccccc3nc2s1)C1CCCCC1 -10.8%
CC(Nc1ccc([N+](=O)[O-])cc1[N+](=O)[O-])c1ccccc1 (stereo unspecified) 6.84%
COc1ccc(-c2ccc3c(c2)C2CC3CCN2CCC#N)cc1 (stereo unspecified) 11.7%
CSCCC(NC(=O)COc1ccccc1)C(=O)N1CCN(c2cccc(C(F)(F)F)c2)CC1 (stereo unspecified) -9.29%
Oc1ccccc1CN1CCN(C(c2ccccc2)c2ccccc2)CC1 7.27%
c1ccc(CCc2ccccn2)cc1 3.66%
CC(=O)Nc1ccc(C(=O)Nc2cc(S(=O)(=O)N3CCOCC3)ccc2N2CCOCC2)cc1 -3.85%
O=C(NCC1(N2CCCCC2)CCCCC1)c1cccc(S(=O)(=O)Nc2ccccc2Cl)c1 0.0097%
C/C(=N\Nc1ccccc1)c1cccs1 -0.263%
C=CCOC(=O)N1CCC2CC1c1cc(-c3ccc(OC)cc3)ccc12 (stereo unspecified) 6.22%
Cc1cccc(NC(=S)N2CCC(C(=O)c3ccc(F)cc3)CC2)c1 -2.65%
Cc1ccc2c(c1)C1CN(C)CCC1N2C(=S)Nc1ccc(OC(F)F)cc1 (stereo unspecified) -0.804%
N/C(=N\OC(=O)c1ccc([N+](=O)[O-])cc1)c1ccccn1 -27.5%
Cc1cc(C)c([N+](=O)[O-])cc1-c1ccc(/C=N/NC(=O)c2nonc2N)o1 2.06%

Potency, active:
Cc1cccc(-n2ncc(Cl)c(Cl)c2=O)c1 10 µM
Oc1ccc(Br)cc1/C=N/Nc1ccccn1 2.82 µM
CCN1/C(=C\c2ccc3ccccc3[n+]2CC)Sc2cc(C)ccc21 3.55 µM
O=C(NCCCn1ccnc1)c1cc(-c2ccccc2)on1 5.62 µM
CCN1CCN(CCNC(=O)c2ccc(/C=C3/Sc4ccccc4N(Cc4cccc(C)c4)C3=O)cc2)CC1 6.31 µM
Cc1nc2cc(NC(=O)Nc3cccc(F)c3)ccc2n1C 3.98 µM
OCCCNc1nccc(-c2cc(Nc3cccc(Cl)c3)ncn2)n1 1.58 µM
Cc1ccc(CNC(=O)Cn2cnc3c(NCc4ccccc4)ncnc32)o1 11.2 µM
COC(=O)c1c(CCl)noc1C(=O)NC(C)C 10 µM
COc1cc(/C=C2\Oc3ccc(C#Cc4ccc(O)cc4)cc3C2=O)cc(OC)c1 4.47 µM
C[C@@H](NC(=O)[C@@H]1Cc2ccccc2CN1)C(=O)NC1CCCC1 7.08 µM
COc1ccc(-c2ccc(OC(=O)NC3CCS(=O)(=O)C3)cc2)cc1 (stereo unspecified) 10 µM
O=C(NCc1ccc2c(c1)OCO2)c1cc([N+](=O)[O-])ccc1N1CCOCC1 2.82 µM
